# Assay results: PubChem BioAssay (Tox21)
# Where “and” joins values, the source holds several entries; their conditions need not be identical. Identical values can stand only once. Inconclusive results are not listed. The source holds several records for some structures; these can differ, active in one and inactive in another. Calls of active or inactive are those of the source. Calls come from the whole dose curve.
# Assay: Nuclear factor erythroid 2-related factor 2/antioxidant responsive element (Nrf2/ARE) small molecule agonists: luciferase reporter gene qHTS assay in human keratinocytes (AID 1919969); note: nearly all actives have a fitted effect of over 35% in size
# Conditions: KeratinoSens HaCaT ARE-luciferase, luminescence, 24 h; series mostly up to 92.4 µM; activity, positive = activation: at the top concentration
# From the text: National Center for Advancing Translational Sciences [NCATS]
# Division of Preclinical Innovation [DPI]
# U.S. Environmental Protection Agency [EPA]
# National Institutes of Environmental Health Sciences [NIEHS]
# National Toxicology Program [NTP]
# U.S. Food and Drug Administration [FDA]
# Oxidative stress has been implicated in the pathogenesis of a variety of diseases ranging from cancer to neurodegeneration. The antioxidant response element (ARE) signaling pathway plays an important role in the amelioration of oxidative stress. The KeratinoSens (Givaudan, Switzerland) is an in vitro test method which quantifies luciferase induction as a measure of activation of Keap1-Nrf2-antioxidationt/electrophile response element (ARE) dependant pathway in HaCaT human keratinocytes stably transfected with a selectable plasmid. The KeratinoSens assay is a cell-based assay with a reporter cell line to detect potential skin sensitizers by their ability to induce the Nrf2/ARE-response. The activation of the report gene under culture conditions can be detected by ONE-Glo Luciferase Assay System (Promega, Madison, WI). This cell line has been used to screen the Tox21 10K compound library to identify agonists that induce oxidative stress. The cytotoxicity of the Tox21 compound library against the KS-ARE cell line was tested in parallel by measuring the cell viability using CellTiter- Fluor assay system (Promega, Madison, WI) in the same wells.
# HaCaT derived cell line KeratinoSens were dispensed at 1,500 cells/5uL/well in 1536-well white wall/solid bottom plates using a Multidrop Combi (ThermoFisher Scientific, Waltham, MA) dispenser. After the assay plates were incubated at 37 C/5% CO2 for 5 h, 23 nL of compounds dissolved in DMSO, positive controls or DMSO only was transferred to the assay plate by a pintool workstation (Kalypsys, San Diego, CA). The plates were incubated at 37 C/5% CO2 for 23 h, followed by addition of 1uL/well of CellTiter-Fluor reagent into the assay plates using a Flying Reagent Dispenser (Aurora Discovery, San Diego, CA) for cell viability readout that measures cytotoxicity. After 1 h incubation at 37 C/5% CO2 the fluorescence intensity was measured using a ViewLux (PerkinElmer, Shelton, CT) plate reader. Then 4uL/well of One-Glo were added using a Flying Reagent Dispenser. After the plates were incubated at room temperature for 30 min, the luminescence intensity in the assay plates was measured using ViewLux plate reader.
# % is set by controls: 0 for no effect and ±100 for the full control effect; potency is the fitted concentration of half-maximal effect.
SMILES,Potency,"activity, positive = activation"
CC(=O)CC(=O)Nc1ccccc1C,inactive,
CSc1ccc2c(c1)N(CCC1CCCCN1C)c1ccccc1S2 (stereo not given),inactive,
CCCCCC/C=C/C(=O)OC,,-1.89% (inactive)
O=C(O)CCc1ccccc1,,2.58% (inactive)
CC(=O)OCCCc1ccccc1,,0.945% (inactive)
CCC(=O)OC,,-1.65% (inactive)
CCn1cc(C(=O)O)c(=O)c2cc3c(cc21)OCO3,,-1.35% [at 19 µM] (inactive)
O=C(O)c1ccccc1-n1cc(C(=O)O)c(=O)c2cc(Nc3c(F)cc(F)cc3Cl)c(Cl)cc21,,0.821% (inactive)
CC(C)c1cccc(O)c1,,-10.7% (inactive)
C1=Cc2ccccc2C1,,-9.3% (inactive)
O=C1Nc2ccccc2C1=O,,10.6% (inactive)
C[C@@H]1CC(=O)NN=C1c1ccc(NN=C(C#N)C#N)cc1,23.7 µM (active) and 26.6 µM (active),
O=Cc1ccc(Cl)c(Cl)c1,,7.93% (inactive)
Brc1cc(Br)cc(Br)c1,,-1.02% (inactive)
O=C1CC(c2ccc(Cl)cc2)CC(=O)N1,,-0.234% [at 42.5 µM] (inactive)
Cc1nc2ccccc2s1,,3.18% (inactive)
NC(=O)c1cccc([N+](=O)[O-])c1,,-3.84% (inactive)
CCCCc1ncc(/C=C(\Cc2cccs2)C(=O)O)n1Cc1ccc(C(=O)O)cc1,,-2.44% [at 42.5 µM] (inactive)
OCCC(F)(F)C(F)(F)C(F)(F)C(F)(F)C(F)(F)C(F)(F)F,,-16% (inactive)
c1ccc2c(c1)CCC2,13.7 µM (active),

SMILES,Potency,"activity, positive = activation"
Cc1cccc(N(C)C)c1,,3.18% (inactive)
C[Si](C)O[Si](C)C,,-0.398% (inactive)
CCC(C)=O,,-3.89% (inactive)
CC(C)CCOCCC(C)C,,5.92% (inactive)
CC(C)COC(=O)c1ccccc1O,,-1.28% (inactive)
CCc1c(C(=O)O)c(=O)cnn1-c1ccc(Cl)cc1,,-11.1% (inactive)
CCCCCC=O,,0.514% (inactive)
CCOC(=S)SSC(=S)OCC,68.6 µM (active),
O=C(C(=O)c1ccccc1)c1ccccc1,,-9.85% (inactive)
CCOc1ncc(F)c(=O)[nH]1,,-0.856% [at 42.5 µM] (inactive)
C=Cc1ccccn1,,6.68% (inactive)
CCCCCCCO,inactive and 61.1 µM (active),
CCN(CC)c1ccc(C=O)c(O)c1,,-5.1% (inactive)
CCC(C)CO (stereo not given),,-1.15% (inactive)
CCOC(=O)[C@H](CCc1ccccc1)N[C@@H](C)C(=O)N1Cc2ccccc2C[C@H]1C(=O)O,,-4.12% (inactive)
COc1c2ccoc2cc2oc(=O)ccc12,,-7.05% (inactive)
COc1cccc(OC)c1C(=O)N[C@@H]1C(=O)N2[C@@H]1SC(C)(C)[C@@H]2C(=O)O,,1.29% [at 42.5 µM] (inactive)
CCC(CC)C(C)CCOC(C)=O (stereo not given),,2.89% (inactive)
COC(=O)Nc1nc2ccc(S(=O)c3ccccc3)cc2[nH]1 (stereo not given),inactive and 13.3 µM (active),
CCOC=C(C(=O)OCC)C(=O)OCC,,-7.05% (inactive)
